Compound activity deposited in PubChem by several laboratories.
BoNT A protease = inhibitors of Botulinum neurotoxin A light chain protease. AID 588499. multiplex microsphere protease substrate cleavage, flow cytometry. 360,000 compounds, 0.17% hits. inhibition, % at 10 µM; note: plate controls were buffer without enzyme for full effect and enzyme alone for no effect
Vc quorum ag = quorum light induction in luxS cqsA deficient V. cholerae; AID 588436; activation, % at 18.7 µM; 350,000 compounds, 0.16% hits; V. cholerae BH1578 lux reporter, luminescence, 6 h; in the data active = activation mostly above about 9.7%, no sharp cut-off; inconclusive = no clear call, values can overlap the other calls; inactive = mostly below about 3.7%
Bead autofluor = flagged as autofluorescent in microsphere protease counterscreen. compound autofluorescence counterscreen, microsphere flow cytometry; stronger effect = higher value. fluorescence intensity (concentration not given with the values). 360,000 compounds, 3.1% hits. AID 624483; in the data active = fluorescence intensity above about 16000; inconclusive = no clear call, values can overlap the other calls
Anthrax LF prot = blocks Bacillus anthracis lethal factor protease. inhibition, % at 10 µM. AID 588501. 360,000 compounds, 0.12% hits. multiplex microsphere protease cleavage assay, LF; note: plate controls were buffer without enzyme for full effect and enzyme alone for no effect
Target sequence (P15917 whole entry, looked up): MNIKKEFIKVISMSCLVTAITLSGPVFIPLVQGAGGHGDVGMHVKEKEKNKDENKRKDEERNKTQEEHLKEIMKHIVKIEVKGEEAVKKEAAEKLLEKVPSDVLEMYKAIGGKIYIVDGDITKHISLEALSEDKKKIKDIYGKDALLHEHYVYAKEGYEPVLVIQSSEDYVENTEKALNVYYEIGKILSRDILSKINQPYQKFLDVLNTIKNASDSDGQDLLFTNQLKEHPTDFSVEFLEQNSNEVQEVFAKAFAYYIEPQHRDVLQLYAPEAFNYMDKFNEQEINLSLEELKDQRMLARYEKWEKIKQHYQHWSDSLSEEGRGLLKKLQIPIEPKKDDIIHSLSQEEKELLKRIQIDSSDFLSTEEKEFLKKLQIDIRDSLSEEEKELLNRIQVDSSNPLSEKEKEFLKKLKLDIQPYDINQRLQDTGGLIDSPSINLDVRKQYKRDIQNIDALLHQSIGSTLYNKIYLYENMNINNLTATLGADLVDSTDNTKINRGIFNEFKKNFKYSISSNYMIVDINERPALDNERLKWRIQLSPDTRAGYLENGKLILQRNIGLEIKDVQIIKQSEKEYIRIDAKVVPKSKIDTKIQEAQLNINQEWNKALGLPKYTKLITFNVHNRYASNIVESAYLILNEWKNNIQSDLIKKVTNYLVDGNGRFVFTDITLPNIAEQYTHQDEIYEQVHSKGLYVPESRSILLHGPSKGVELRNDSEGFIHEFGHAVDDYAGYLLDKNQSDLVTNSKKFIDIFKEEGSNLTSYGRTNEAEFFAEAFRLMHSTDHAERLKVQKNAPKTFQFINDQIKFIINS
BoNT F protease = BoNT F light chain protease inhibition; Multiplex microsphere protease cleavage assay, flow cytometry; inhibition, % at 10 µM; 360,000 compounds, 0.22% hits; in the data active = inhibition above about 35%, passing the limit was not always enough; inconclusive = no clear call, values can overlap the other calls; note: plate controls were buffer without enzyme for full effect and enzyme alone for no effect
BJeLR viability = BJeLR cell viability loss; BJeLR (HRASV12) viability, CellTiter-Glo ATP luminescence, 48 h; inhibition, % (no concentration beside the values); AID 1554; 300,000 compounds, 0.17% hits; in the data active = inhibition above about 50%; inconclusive = no clear call, values can overlap the other calls
* marks the source's active call; other numbers are inactive results; i = inactive; ? = inconclusive; / = no result given. Shown are actives, neighbours in structure and some others; about 3.7% of the full set was active somewhere. Cut-off read from the data, not from the text of the source, unless noted: active = inhibition above about 30%; inconclusive = no clear call, values can overlap the other calls; inactive = below that.

SMILES	BoNT A protease	Vc quorum ag	Bead autofluor	Anthrax LF prot	BoNT F protease	BJeLR viability
O=C(O)c1ccc([N+](=O)[O-])c2c1C(=O)c1ccccc1C2=O	?	-0.7	20562*	-49.2	?	-3.2
COc1ccc(C(=O)CSc2nc(N)nc(SC)c2C#N)cc1	5.9	11.1	19201*	-2.9	9.9	-3.2
Nc1nonc1-n1nnc(C(=O)N/N=C/c2ccco2)c1CSc1ccc(Cl)cc1	-0.1	i	3580	3.8	4.7	/
Cc1cc(C)n(CC(O)Cn2cnc3c2c(=O)n(C)c(=O)n3C)n1 (stereo not drawn)	-0.6	i	22564*	-3.9	-4.9	-4.2
Cc1ccc(NC(CC(=O)c2ccccc2)C(=O)O)cc1Cl (stereo not drawn)	0.8	-0.5	4785	0.3	2.7	6.7
CCOC(=O)Cc1csc(NC(=O)c2c(-c3c(F)cccc3Cl)noc2C)n1	4.1	0.6	21863*	-4.7	5.3	4.9
CCOC(=O)C1CCCN(CCC(=O)Nc2c(C(=O)OC)[nH]c3cc(OC)ccc23)C1 (stereo not drawn)	?	i	19014*	-2.3	5.8	-1.0
O=C(CSc1ncn[nH]1)Nc1ccc2c(c1)OCCO2	-1.1	i	23582*	-3.6	-2.3	-4.2
CCOC(=O)[C@]12CCC=C1N(CCC1=CCCCC1)C(=O)[C@H](CC(=O)N1CCSCC1)C2	0.2	/	5544	5.1	4.8	/
O=C(CC(=O)c1ccccc1)CC(O)(C=Cc1ccccc1)c1ccccc1 (stereo not drawn)	0.2	i	3518	-6.7	-0.3	/
CCCCn1nnnc1C(c1ccccc1)N1CCN(c2cccc(C)c2C)CC1 (stereo not drawn)	1.2	/	5081	-3.9	-7.0	/
c1ccc(-c2nnnn2-c2ccccc2)cc1	-1.7	i	4056	-2.9	-2.9	8.2
O=C(CNc1ccccc1)N/N=C/c1ccc([N+](=O)[O-])o1	-2.6	i	24670*	-1.4	-6.8	-12.3
COc1cc2cc(CN(CCO)S(=O)(=O)c3ccccc3Cl)c(=O)[nH]c2cc1OC	?	i	16702*	-1.6	-1.7	10.9
CC(C)NC(=O)c1cc2cc(Br)ccc2oc1=O	0.7	0.2	3327	-3.2	1.2	2.0
C=C(C)CSc1nnc(-c2cccc(Cl)c2)n1N	3.5	i	21220*	-3.4	5.2	-1.1
CCOC(=O)c1sc(-c2ccccc2)cc1NC(=O)Nc1ccccc1	4.0	-0.1	2659	0.3	2.4	7.1
O=C(c1ccccc1)n1ccn(-c2ccccc2)c1=S	?	3.1	19357*	0.8	1.3	-12.3
CC(C)=CCC/C(C)=C/CNC(=O)C[C@H]1C[C@H](C(=O)N2CCOCC2)[C@@]2(CCC3CCCC3)c3[nH]c4cc(CCC(=O)N(C)C)ccc4c3CCN2C1=O	-0.7	i	3702	-5.4	-2.3	/
Cc1noc(C)c1S(=O)(=O)NC(=O)C1(C)CCN1C(=O)C1(c2ccc(Cl)cc2)CC1 (stereo not drawn)	-0.1	1.1	3807	-4.6	-5.6	/
CC1Oc2ccccc2N(CC(=O)N2CCCc3ccccc32)C1=O (stereo not drawn)	11.4	-0.2	18633*	-16.5	12.7	6.6
C[C@@H](NC(=O)[C@@H]1CCCN1C(=O)OC(C)(C)C)c1ccccc1	-0.7	/	4398	6.7	-2.5	/
Cc1cccc(NC(=O)C2CCN(c3nccc(C)n3)CC2)c1	?	-2.1	20388*	-12.0	-3.8	-0.7
COCC(=O)NC1CCN(S(=O)(=O)c2ccc(C(=O)O)cc2)CC1	-1.7	4.0	20353*	-1.2	1.1	0.9
COc1ccc(NC(=O)c2cc(-c3ccc(OC)c(OC)c3)on2)cc1OC	-1.4	i	23014*	-8.3	-3.6	1.4
SMILES	BoNT A protease	Vc quorum ag	Bead autofluor	Anthrax LF prot	BoNT F protease	BJeLR viability
Cc1cc(NO)nc(-c2ccc(Br)cc2)n1	-3.1	-0.1	24290*	-2.4	-5.1	12.4
CCN(CC)c1ccc(C2C(C(=O)OC)=C(C)NC(C)=C2C(=O)OC)cc1	1.1	-14.3	22496*	-2.9	1.8	-2.5
CCN1CC2CCCC3(C1)C(=O)NC1(CCCCC1)N=C23 (stereo not drawn)	-1.8	i	21486*	0.1	-1.2	-4.6
CC(=O)NCCn1c(C)cc2ccccc21	8.4	i	5295	21.3	1.6	-4.2
CC(=O)Nc1ccc(C(O)(C(F)(F)F)C(F)(F)F)cc1	0.2	0.0	2657	0.4	0.5	0.6
CC1(C(=O)Nc2ccc3[nH]ncc3c2)CCN1C(=O)C/C=C/c1ccccc1 (stereo not drawn)	-0.4	i	4220	-5.5	-0.5	/
CCCc1nc2ccc(Cl)cn2c1Cc1ccccc1	3.6	/	5356	13.4	0.0	/
Cn1nnnc1SCC(=O)c1ccc(Br)s1	-0.2	-0.2	3079	-4.2	-2.3	12.3
C/C=C/c1cccc(-c2nc(C(=O)NC3CCCC3)cc3c2[C@@H](CCO)N(S(=O)C(C)(C)C)C3)c1 (stereo partly drawn)	0.7	/	6731	-2.5	-13.7	/
CCOC(=O)c1c(C)n(C)c2cc(Br)c(OC)cc12	1.3	i	4129	-8.6	0.2	2.6
O=C(COc1ccccc1F)NNC(=O)Cc1ccc(S(=O)(=O)N2CCOCC2)s1	0.2	4.2	?	-1.5	?	-0.5
Cc1ccc([C@H]2N[C@]3(CCCN(Cc4ccc(Cl)cc4)C3=O)[C@H]3C(=O)N(C)C(=O)[C@@H]23)cc1	-0.6	0.5	3541	-2.0	-1.2	/
O=C(Oc1cccnc1)c1cc(S(=O)(=O)N2CCOCC2)ccc1Cl	1.2	-3.6	9891	-1.9	3.7	-7.2
COc1ccc(-c2csc(C(C)(O)c3cccnc3)n2)cc1 (stereo not drawn)	0.2	i	3629	-1.7	4.1	/
O=C(Cn1cccc1)Nc1ccc(OC(F)(F)F)cc1	3.7	-0.2	21063*	0.8	4.3	-13.3
O=C1[C@@H](c2ccccc2)CC[C@@H]2C=CC[C@H]3CCN1[C@@H]32	-0.9	/	5908	2.5	3.3	/
C1CCC(n2nnnc2CN2CCCC2)CC1	-1.0	i	23839*	-0.5	-2.7	-2.6
N=c1n(CCN2CCCC2)c2ccccc2n1CC(O)c1ccco1 (stereo not drawn)	4.5	i	21466*	1.0	3.6	5.0
COc1ccc(/C=C2\SC(=S)N(CCCC(=O)Nc3ccccn3)C2=O)cc1OC	39.0*	i	3074	24.0	10.5	-10.3
O=C(NCc1cccc(CNC(=O)C(=O)NCC2CCCO2)c1)C(=O)NCC1CCCO1 (stereo not drawn)	-0.8	227.4*	4943	-4.1	-5.1	-2.6
COC(=O)c1nn(-c2ccc(OC)cc2)c(=O)cc1Oc1cccc(Cl)c1	?	2.9	20164*	-0.3	-3.7	0.9
CC(C)C[C@H]1COc2cccc(N3CCN(Cc4ccccc4F)CC3)c2S(=O)(=O)N1	0.8	/	5736	3.5	-1.1	/
COc1ccc(C(=O)c2cc(OC)c(OC)c(OC)c2)cc1OC	-0.5	-0.7	3537	-0.2	-1.6	/
